In the library only some 2% were active in any assay of this set; here they are far more common.
Jurkat NFkB inh – inhibitors of induced NF-kB luciferase reporter, primary screen, TCR NF-kB activation inhibitor project, cell-based, luminescence, uHTS | 330,000 tested, 0.53% active | Jurkat, PMA/ionomycin-induced NF-kB luciferase reporter | AID 435003, 2010 | inhibition, % at 4 µM; in the data active = inhibition above about 50%
Calb FLC – C. albicans growth inhibition with fluconazole, primary screen, CaCi-2 strain, Alamar Blue fluorescence; 300,000 tested, 0.57% active; AID 1979, 2009; C. albicans CaCi-2 (fluconazole-resistant clinical isolate) + fluconazole, 48 h; growth inhibition, % (test concentration not listed);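 active = growth inhibition above about 58% in most replicates, limit read from the data, passing the limit was not always enough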;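 note: all wells also contain fluconazole at 8 µg/ml as a sub-toxic cotreatment; 0% = median of DMSO wells and 100% = median of geldanamycin control wells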
Shn3 inh set2 – reduction of Shn3 3'UTR firefly luciferase signal, primary screen, Schnurri-3 inhibitor project, cell-based, Clone20 osteoblasts, set 2; inhibition, % at 12.5 µM; Clone20 osteoblast Shn3 3'UTR firefly luciferase, 24 h; 360,000 tested, 0.52% active;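 active = mean inhibition of at least 75% with every replicate also reaching 75%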;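 note: 0% = median of neutral control wells and 100% = pilot-screen positive control compound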
697 NFkB inh – inhibitors of PMA/ionomycin-induced NF-kB reporter, 697 cells, primary screen, B-cell NF-kB inhibitor project, cell-based, luminescence, uHTS; 697 B-cell NF-kB luciferase reporter, 16 h; AID 435022, 2010; 330,000 tested, 0.33% active; inhibition, % at 4 µM; in the data active = inhibition above about 35%
Beta apoptosis – inhibitors of cytokine-induced beta cell apoptosis, primary screen, luminescence | 300,000 tested, 0.8% active | INS-1E cytokine-induced death, ATP luminescence, 48 h; percent of positive-control rescue, neutral wells zero | protection from apoptosis, % (no concentration beside the values) | AID 435005, 2010;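 active = Every replicate reaches about 75%, or at least half do and their mean reaches it too, limit read from the data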;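 note: 0% = cytokine-treated negative control wells and 100% = positive control rescue; higher means more ATP so stronger rescue from cytokine killing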
Starred values were filed as active, the others as inactive; nt = no result shown.

SMILES	Jurkat NFkB inh	Calb FLC	Shn3 inh set2	697 NFkB inh	Beta apoptosis
OC(CNC1CCCCC1)COCCOc1ccc(Br)cc1 (configuration not stated)	1	3	-6	7	106*
O=C(c1nnsc1S(=O)(=O)c1ccc(Cl)cc1)N1CCOCC1	47	5	95*	-8	nt
COCCNC(=O)CCCn1c(=O)c2cc(OC)c(OC)cc2n(CC(=O)NCCC2=CCCCC2)c1=O	6	51*	-78	0	-4
COc1cc([N+](=O)[O-])ccc1NC(=O)CSc1nc2ccccc2n1-c1ccccc1	-5	0	nt	-5	-2
O=C(CNC(=S)N(CCCN1CCOCC1)Cc1cccs1)N1CCCC1	2	-5	-2	6	-2
CNc1c2cccc(C)c2nc2c(C(=O)NCCN(C)C)cccc12	nt	nt	97*	nt	nt
CCOC(=O)N1CCN(CC(=O)Nc2nnc(C(F)(F)F)s2)CC1	-4	0	-1	-31	-12
CCc1nc2c(OCc3ccc(F)c(F)c3)cccn2c1N(C)C(=O)c1cccs1	nt	nt	15	nt	nt
COc1ccc(C(=O)/C=C2\Sc3ccccc3N2C)cc1	-143	0	-87	-150	10
Cc1ccc(NS(=O)(=O)c2ccc(Cl)c(NC(=S)NC(=O)C3CCCCC3)c2)cc1Cl	-6	4	3	1	102*
CCOc1ccc(/C=C/[N+](=O)[O-])c2ccccc12	-1	4	95*	18	6
OCC1OC(n2ccc3c(NO)ncnc32)C(O)C1O (configuration not stated)	nt	nt	99*	nt	nt
CCCCNC(=O)COC(=O)c1c2c(nc3ccccc13)/C(=C\c1cccs1)CC2	nt	nt	31	nt	nt
CCCCn1c(O)c(N=Nc2ccccc2O)c2ccccc21	2	nt	-16	8	-5
CCCCOc1ccc(C)cc1CN(CCO)CCO	-8	-3	0	7	-6
CCCN(CC(=O)Nc1ccccc1C)C(=O)CCCNC(=O)c1ccc(Cl)cc1	14	nt	-7	15	nt
CSc1nc(-c2ccccc2)nn1C(=O)c1ccco1	-2	-3	-11	-3	0
Cc1ccc(SCCC(=O)N/N=C/c2ccccc2O)cc1	2	92*	19	-53	42
COc1cnc(-c2ccccn2)nc1Sc1ccccc1Cl	-8	81*	24	-9	86*
CCN(CC)S(=O)(=O)c1cccc(NC(=O)CNc2cccc(S(=O)(=O)N3CCOCC3)c2)c1	49	-7	88*	29	56
COc1ccccc1/C=C/C(=O)Nc1ccc2c(c1)OCCO2	-29	-1	-37	-190	12
CCCCN1CC(=O)N2[C@H](c3ccc(OC)cc3)[C@@H]3C(=O)N(CC)C(=O)[C@@H]3[C@]2(Cc2ccccc2)C1=O	14	-1	37	20	4
CCC(OC(=O)c1ccc(S(C)(=O)=O)c([N+](=O)[O-])c1)C(=O)NC1C2CC3CC(C2)CC1C3 (configuration not stated)	nt	nt	96*	nt	nt
O=C(CCn1cnc(-c2ccccc2)c1-c1ccccc1)N/N=C/c1ccc(O)cc1	21	20	11	3	-4
O=C(N/N=C/c1ccc([N+](=O)[O-])s1)C(O)c1ccccc1 (configuration not stated)	21	54	17	-4	94*
SMILES	Jurkat NFkB inh	Calb FLC	Shn3 inh set2	697 NFkB inh	Beta apoptosis
CC(=O)Nc1ccc(N/C=C/C(=O)c2ccccc2)cc1	-109	4	-87	-115	0
Cc1cc(C(=O)N/N=C/c2cc(N=Nc3ccccc3)ccc2O)n[nH]1	nt	-1	87*	nt	83*
Cc1ccn2c(Nc3ccccc3)c(-c3ccccn3)nc2c1	-1	5	85	1	96*
O=C(N/N=C\c1ccc([N+](=O)[O-])s1)c1cncc(Br)c1	8	108*	4	22	84*
CC(O)CNc1nc2c(c(=O)n(C)c(=O)n2C)n1Cc1cccc(C(F)(F)F)c1 (configuration not stated)	-5	2	12	-5	-6
CCCCC(=O)N1C/C=C\C(c2ccc(OC)cc2)N(Cc2ccc(F)cc2)C(=O)[C@H]1Cc1ccccc1 (some centres not stated)	10	9	25	25	99*

Source: PubChem (several laboratories)
